According to PubChem BioAssay AID2810 (NMMLSC, 2010):
Among all 1,200 compounds or so, about 65 (5%) were called active.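 The calls were made as follows: active = at either tested dose, response and 90th-percentile vesicle-stain brightness of CD8 cells under set limits and under 9% cells vesicle-bound; inactive = the rest.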 This excerpt belongs to a sample that is enriched for actives.

Test: modulators of CD8 T cell-vesicle binding, confirmation, cherry-picked primary hits, two concentrations (AID 2810);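 also: lower values mean blocking of vesicle binding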;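 as to percent response (vesicle binding): ratio of mean FL2 vesicle stain of CD8+ cells to that row's control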
Settings: 2C CD8+ T cell-vesicle binding, flow cytometry; for double positive events: CD8+/vesicle+ events
[1] = at 15.4 µM, stronger effect = lower value

CCn1c(=O)cc(SCC(=O)N(C)Cc2ccccc2)c2ccccc21
double positive events (at 7.7 µM): 24.8%
double positive events [1]: 14%
percent response (vesicle binding) [1]: 193% (inactive)
percent response (vesicle binding) (response, at 7.7 µM): 224%

CC(Sc1nc2ccccc2s1)C(=O)Nc1ccc2c(c1)OCO2 (stereo unspecified)
double positive events (at 7.7 µM): 9%
double positive events [1]: 28%
percent response (vesicle binding) [1]: 533% (inactive)
percent response (vesicle binding) (response, at 7.7 µM): 344%

CC(C)(C)NC(=O)COc1ccc(CNCc2cccnc2)cc1
double positive events (at 7.7 µM): 31%
double positive events [1]: 21.6%
percent response (vesicle binding) [1]: 446% (inactive)
percent response (vesicle binding) (response, at 7.7 µM): 334%

COc1ccc(NC(=O)CC2C(=O)N(Cc3ccccc3)C(=S)N2CCN2CCOCC2)cc1 (stereo unspecified)
double positive events (at 7.7 µM): 13%
double positive events [1]: 0.6%
percent response (vesicle binding) [1]: 20% (active)
percent response (vesicle binding) (response, at 7.7 µM): 196%

COCC(C)NC(=O)CSc1nc2cc(S(=O)(=O)N3CCCCC3)ccc2o1 (stereo unspecified)
double positive events (at 7.7 µM): 13.5%
double positive events [1]: 13.6%
percent response (vesicle binding) [1]: 131% (inactive)
percent response (vesicle binding) (response, at 7.7 µM): 364%

Cc1c2cccn2cc[n+]1C
double positive events (at 7.7 µM): 16.6%
double positive events [1]: 4.4%
percent response (vesicle binding) [1]: 29.6% (active)
percent response (vesicle binding) (response, at 7.7 µM): 159%

O=C(Nc1ccccc1C(=O)OCC(=O)c1c[nH]c2ccccc12)c1ccco1
double positive events (at 7.7 µM): 19.2%
double positive events [1]: 23.2%
percent response (vesicle binding) [1]: 289% (inactive)
percent response (vesicle binding) (response, at 7.7 µM): 174%

COc1ccc(C2=CC(=O)CC(c3ccc(OC)cc3)C2)cc1 (stereo unspecified)
double positive events (at 7.7 µM): 14.8%
double positive events [1]: 3.2%
percent response (vesicle binding) [1]: 110% (inactive)
percent response (vesicle binding) (response, at 7.7 µM): 120%

COc1ccc(Cl)cc1NS(=O)(=O)c1cccc(C(=O)NCC(C)(C)N2CCOCC2)c1
double positive events (at 7.7 µM): 20.7%
double positive events [1]: 18.3%
percent response (vesicle binding) [1]: 317% (inactive)
percent response (vesicle binding) (response, at 7.7 µM): 710%

CCOC(=O)CSc1nnc(-c2ccc(Cl)cc2Cl)o1
double positive events (at 7.7 µM): 16.3%
double positive events [1]: 10.1%
percent response (vesicle binding) [1]: 118% (inactive)
percent response (vesicle binding) (response, at 7.7 µM): 276%

COc1ccc2nc(SCC(=O)Nc3ccc4c(c3)OCCO4)[nH]c2c1
double positive events (at 7.7 µM): 10.5%
double positive events [1]: 19.8%
percent response (vesicle binding) [1]: 168% (inactive)
percent response (vesicle binding) (response, at 7.7 µM): 164%

CC1c2ccsc2CCN1C(=O)NC(=O)c1ccc(Cl)cc1 (stereo unspecified)
double positive events (at 7.7 µM): 20.6%
double positive events [1]: 18.4%
percent response (vesicle binding) [1]: 185% (inactive)
percent response (vesicle binding) (response, at 7.7 µM): 486%

O=C(NCC(=O)N1CCN(C(=O)c2ccccc2)CC1)c1ccccc1
double positive events (at 7.7 µM): 13.6%
double positive events [1]: 10.6%
percent response (vesicle binding) [1]: 148% (inactive)
percent response (vesicle binding) (response, at 7.7 µM): 158%

CS(=O)(=O)NCc1ccccc1Br
double positive events (at 7.7 µM): 31%
double positive events [1]: 2.7%
percent response (vesicle binding) [1]: 34% (active)
percent response (vesicle binding) (response, at 7.7 µM): 371%

COc1cc(CNCCc2ccc(S(N)(=O)=O)cc2)ccc1OCC(=O)N1CCCCC1
double positive events (at 7.7 µM): 11.5%
double positive events [1]: 19.2%
percent response (vesicle binding) [1]: 229% (inactive)
percent response (vesicle binding) (response, at 7.7 µM): 370%

OC[C@H]1O[C@@H](Oc2ccc3cc(Br)ccc3c2)[C@H](O)[C@@H](O)[C@H]1O
double positive events (at 7.7 µM): 14.4%
double positive events [1]: 27.5%
percent response (vesicle binding) [1]: 389% (inactive)
percent response (vesicle binding) (response, at 7.7 µM): 493%

O=C(NN1C(=O)C2C3C=CC([C@H]4CC34)[C@@H]2C1=O)c1ccc(Br)cc1 (stereo partly specified)
double positive events (at 7.7 µM): 33.5%
double positive events [1]: 31.2%
percent response (vesicle binding) [1]: 590% (inactive)
percent response (vesicle binding) (response, at 7.7 µM): 1000%

CC1CCN(S(=O)(=O)c2csc(C(=O)Nc3ccccc3)c2)CC1
double positive events (at 7.7 µM): 33.2%
double positive events [1]: 23.8%
percent response (vesicle binding) [1]: 579% (inactive)
percent response (vesicle binding) (response, at 7.7 µM): 415%

Cc1cc2ncn(C(=O)N3CCCCCC3)c2cc1C
double positive events (at 7.7 µM): 6.8%
double positive events [1]: 21.3%
percent response (vesicle binding) [1]: 112% (inactive)
percent response (vesicle binding) (response, at 7.7 µM): 241%

O=C(NC(=S)NCc1ccco1)c1ccc(Br)cc1
double positive events (at 7.7 µM): 18.8%
double positive events [1]: 5.9%
percent response (vesicle binding) [1]: 52.9% (active)
percent response (vesicle binding) (response, at 7.7 µM): 186%

COc1ccc(CNC(=O)c2cccnc2SC)cc1OC
double positive events (at 7.7 µM): 9.3%
double positive events [1]: 2%
percent response (vesicle binding) [1]: 29.8% (active)
percent response (vesicle binding) (response, at 7.7 µM): 180%

CCOc1ccccc1NC(=O)C(OC(=O)c1ccccc1O)c1ccccc1 (stereo unspecified)
double positive events (at 7.7 µM): 6.9%
double positive events [1]: 21.5%
percent response (vesicle binding) [1]: 190% (inactive)
percent response (vesicle binding) (response, at 7.7 µM): 189%

Cc1cc(C)cc(NC(=O)CC23CC4CC(C2)CC(n2nnc(C)n2)(C4)C3)c1
double positive events (at 7.7 µM): 6.1%
double positive events [1]: 35.3%
percent response (vesicle binding) [1]: 236% (inactive)
percent response (vesicle binding) (response, at 7.7 µM): 200%

CCOC(=O)c1c(C=O)c2ccccc2n1CC
double positive events (at 7.7 µM): 17.9%
double positive events [1]: 3%
percent response (vesicle binding) [1]: 28.6% (active)
percent response (vesicle binding) (response, at 7.7 µM): 287%

Cc1nc2sc(C(c3ccccc3)N3CCN(c4ccccc4F)CC3)c(O)n2n1 (stereo unspecified)
double positive events (at 7.7 µM): 38.2%
double positive events [1]: 4.2%
percent response (vesicle binding) [1]: 142% (inactive)
percent response (vesicle binding) (response, at 7.7 µM): 239%

CCC(=O)NC(NC(=S)Nc1c(C)n(C)n(-c2ccccc2)c1=O)C(Cl)(Cl)Cl (stereo unspecified)
double positive events (at 7.7 µM): 16.1%
double positive events [1]: 13.9%
percent response (vesicle binding) [1]: 129% (inactive)
percent response (vesicle binding) (response, at 7.7 µM): 201%

Cc1cc(C)c(C(=O)N2CCCC(N3CCN(c4ccc(F)cc4)CC3)C2)o1 (stereo unspecified)
double positive events (at 7.7 µM): 39.2%
double positive events [1]: 14.9%
percent response (vesicle binding) [1]: 236% (inactive)
percent response (vesicle binding) (response, at 7.7 µM): 688%

Cc1ccc(C)c(OC(=O)c2cncc(Br)c2)c1
double positive events (at 7.7 µM): 18.1%
double positive events [1]: 15.8%
percent response (vesicle binding) [1]: 147% (inactive)
percent response (vesicle binding) (response, at 7.7 µM): 268%

CCCCNC(=O)c1cnc2n(c1=O)CCS2
double positive events (at 7.7 µM): 38.7%
double positive events [1]: 14.7%
percent response (vesicle binding) [1]: 184% (inactive)
percent response (vesicle binding) (response, at 7.7 µM): 399%

CN(C)S(=O)(=O)c1ccc(NC(=O)c2ccc([N+](=O)[O-])cc2)cc1
double positive events (at 7.7 µM): 25.4%
double positive events [1]: 22.8%
percent response (vesicle binding) [1]: 217% (inactive)
percent response (vesicle binding) (response, at 7.7 µM): 312%

O=C(O)CCc1ccc(S(=O)(=O)N2CCOCC2)cc1
double positive events (at 7.7 µM): 20.5%
double positive events [1]: 28.7%
percent response (vesicle binding) [1]: 274% (inactive)
percent response (vesicle binding) (response, at 7.7 µM): 233%

C/C(=N\NC(=O)c1ccc(Br)o1)c1cc2c(cc1NC(=O)CCC(=O)O)OCO2
double positive events (at 7.7 µM): 36.2%
double positive events [1]: 13.6%
percent response (vesicle binding) [1]: 208% (inactive)
percent response (vesicle binding) (response, at 7.7 µM): 305%

CC(=O)c1ccc(-c2csc(N3CCC(C(N)=O)CC3)n2)cc1
double positive events (at 7.7 µM): 15.1%
double positive events [1]: 4.6%
percent response (vesicle binding) [1]: 28.3% (active)
percent response (vesicle binding) (response, at 7.7 µM): 132%

COc1cc2c(-c3cc(F)cc(F)c3)c(-c3ccsc3)oc(=O)c2cc1OC
double positive events (at 7.7 µM): 37.8%
double positive events [1]: 28.1%
percent response (vesicle binding) [1]: 275% (inactive)
percent response (vesicle binding) (response, at 7.7 µM): 271%
